From the supplement of paper PMC8371130
Structures can show the parent of a compound that is named as a salt.

Tested on: HL-1
Experiment: relative cell viability (CellTiter-Glo) vs DMSO control (% of DMSO control); higher = more viable cells
Settings: oxygen condition: hypoxia 48 h (1% O2) + reoxygenation 24 h; 200 nM
How it was run: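 HL-1 mouse atrial cardiomyocytes were plated in 384-well plates at 1000 cells per well together with compounds at 40, 200, 1000 or 5000 nM in 0.01% DMSO. One day later, cells went to a hypoxic workstation (1% O2) for 48 h, then were reoxygenated for 24 h in a normal incubator, or stayed in normoxia for the same time. Cell viability was read by CellTiter-Glo luminescence and normalised to vehicle-treated control cells.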

| SMILES | relative cell viability |
| --- | --- |
| N.N.[Cl][Pt][Cl] [Cisplatin] | 77.8 |
| CCN(C)C(=O)Oc1cccc([C@H](C)N(C)C)c1 [Rivastigmine tartrate] | 102 |
| C[C@@H]1O[C@@H](O[C@H]2C[C@@H](O)[C@]3(CO)[C@H]4[C@H](O)C[C@]5(C)[C@@H](C6=CC(=O)OC6)CC[C@]5(O)[C@@H]4CC[C@]3(O)C2)[C@H](O)[C@H](O)[C@H]1O [Ouabain] | 103 |
| OC(c1ccccc1)(c1ccccc1)C1CCNCC1 [Azacyclonol] | 104 |
| CCC1(c2cccc(O)c2)CCCCN(C)C1 (configuration not stated) [Meptazinol HCl] | 103 |
| CNC(=O)Oc1ccc2c(c1)[C@]1(C)CCN(C)[C@@H]1N2C [Physostigmine Salicylate] | 84.3 |
| CN1[C@@H]2CC[C@H]1C[C@@H](OC(=O)[C@H](CO)c1ccccc1)C2 [Hyoscyamine] | 103 |
| C[C@]12CC[C@H](O)CC1=CC[C@@H]1[C@@H]2CC[C@]2(C)C(=O)CC[C@@H]12 [Dehydroepiandrosterone] | 94 |
| CC(=O)O[C@H]1C[C@@H]2CC[C@@H]3[C@H](CC[C@@]4(C)[C@H]3C[C@H]([N+]3(C)CCCCC3)[C@@H]4OC(C)=O)[C@@]2(C)C[C@@H]1[N+]1(C)CCCCC1 [Pancuronium] | 101 |
| CN(C)C(=O)Oc1ccc[n+](C)c1 [Pyridostigmine Bromide] | 104 |
| CN1c2ccccc2C(NCCCCCCC(=O)O)c2ccc(Cl)cc2S1(=O)=O (configuration not stated) [Tianeptine sodium] | 105 |
| CCCN1C[C@H](CSC)C[C@@H]2c3cccc4[nH]cc(c34)C[C@H]21 [Pergolide mesylate] | 100 |
| O=C(O)c1nn(Cc2ccc(Cl)cc2Cl)c2ccccc12 [Lonidamine] | 105 |
| C#C[C@]1(O)C=C[C@H]2[C@@H]3CCC4=CC(=O)CC[C@@H]4[C@H]3CC[C@@]21CC [Gestodene] | 100 |
| Cc1cccc([C@H](C)c2c[nH]cn2)c1C [Dexmedetomidine HCl] | 107 |
| C[N+](C)(C)CCCCCCCCCC[N+](C)(C)C [Decamethonium bromide] | 103 |
| O=P1(N(CCCl)CCCl)NCCCO1 (configuration not stated) [Cyclophosphamide monohydrate] | 94.2 |
| CN1C(=O)COc2c(C(=O)NC3CN4CCC3CC4)cc(Cl)cc21 (configuration not stated) [Azasetron HCl] | 97.9 |
| Cc1cccc(C)c1NC1=NCCCS1 [Xylazine HCl] | 101 |
| CC[C@@H](C(N)=O)N1CCCC1=O [Levetiracetam] | 109 |
| O=C(O[C@H]1C[N+]2(CCCOc3ccccc3)CCC1CC2)C(O)(c1cccs1)c1cccs1 [Aclidinium Bromide] | 108 |
| CC[N+]1(C)CCCC(OC(=O)C(O)(c2ccccc2)c2ccccc2)C1 (configuration not stated) [Pipenzolate Bromide] | 98.3 |
| C[C@]12C/C(=C/O)C(=O)C[C@@H]1CC[C@@H]1[C@@H]2CC[C@@]2(C)[C@H]1CC[C@]2(C)O [Oxymetholone] | 104 |
| O=c1[nH]c2ccccc2n1CCCN1CCC(n2c(=O)[nH]c3cc(Cl)ccc32)CC1 [Domperidone] | 105 |
| CC[C@@]1(O)C(=O)OCc2c1cc1n(c2=O)Cc2cc3ccccc3nc2-1 [Camptothecin] | 103 |
| Cc1cccc([C@H](C)c2c[nH]cn2)c1C [Dexmedetomidine] | 105 |
| COc1ccc(C(=O)N2CCCC2=O)cc1 [Aniracetam] | 111 |
